Source: PubChem BioAssay (Tox21)
Results filed as inconclusive are left out. Some compounds were tested as several samples or in several runs, with calls that do not always agree. Activity calls are given as the source filed them. Calls follow the shape of the dose curve; as a rule, active = well fitted cell-killing curve with a large enough effect in the repeat runs (not every such curve was filed as active); inconclusive = weak or mixed curves, or effect the other way; inactive = no such curve, though single readings can be large or run the other way.

Assay: qHTS assay to identify small molecule antagonists of the estrogen related receptor signaling pathway with the pleiotropic PPARgamma coactivator (PGC) from Tox21 10K library - cell viability counter screen (AID 1224840); also: nearly all actives have a fitted effect of over 40% in size
Details: PGC/ERR reporter cells viability, CellTiter-Fluor, 17.5 h; series mostly up to 92.4 µM; viability change, negative = cytotoxic: at the top concentration
Description: National Center for Advancing Translational Sciences [NCATS]
NIH Chemical Genomics Center [NCGC]
U.S. Environmental Protection Agency [EPA]
National Institutes of Environmental Health Sciences [NIEHS]
National Toxicology Program [NTP]
U.S. Food and Drug Administration [FDA]
Estrogen related receptors (ERRs), the first orphan nuclear receptors discovered, play an important role in the control of cellular energy metabolism. ERRs are required for high-energy production in response to the environmental challenges. The pleiotropic PPARgamma coactivator (PGC) is a major partner of ERR and a key regulator in energy homeostasis. Together they have been implicated in the etiology of metabolic disorders such as Type 2 diabetes and metabolic syndrome. ERR-alpha was also identified as an adverse marker for breast cancer progression; ERR-alpha-positive tumors have a poor prognosis. To screen and to identify environmental compounds that perturb the ERR and PGC/ERR signaling pathways could provide valuable information for potential therapeutic or preventive measures in the treatment of metabolic disease. To differentiate true PGC/ERR antagonists or agonist from cytotoxic substances, the assay is multiplexed with cell viability assay.
Tox21 Assay Protocol Summary:
The PGC/ERR cells were dispensed at 2,000 cells/5 ul/well in 1536-well white plates using a Multidrop dispenser. After the assay plates were incubated at a 37 C/5% CO2 incubator for 6 hours, 23 nL of compounds dissolved in DMSO, positive and negative controls or DMSO only was transferred to the assay plate by a pin tool. The plates were incubated at 37 C for 17.5 hours. 1 ul/well of CellTiter-Fluor reagent was added into the assay plates using a Flying Reagent Dispenser. After 30-minute incubation at 37 C/5% CO2, the fluorescence intensity in the plates was measured using a ViewLux plate reader.
% is scaled to controls: 0 for no effect and ±100 for the full control effect; potency is read from the fitted curve at half-maximal effect.

| Structure (SMILES) | viability change, negative = cytotoxic | Potency |
| --- | --- | --- |
| CC(=O)N(CC(O)CO)c1c(I)c(C(=O)NCCO)c(I)c(C(=O)NCC(O)CO)c1I (stereo not given) | -8.09% [at 42.5 µM] (inactive) | – |
| O=c1[nH]c(=O)n([C@H]2C[C@H](O)[C@@H](CO)O2)cc1I | -6.26% [at 42.5 µM] (inactive) | – |
| OC[C@]1(O)OC[C@@H](O)[C@H](O)[C@@H]1O | – | inactive |
| CC(C)=CCCC(C)CC(=O)O (stereo not given) | 1.82% (inactive) | – |
| CCCCC/C=C\CCC=O | 0.859% (inactive) | – |
| O=C(O)CCCl | -0.457% (inactive) | – |
| CN(C)CCCN1c2ccccc2CCc2ccc(Cl)cc21 | – | 54.5 µM (active) and inactive |
| CN1CCCC1 | 2.42% (inactive) | – |
| CC(C)c1cc2c(cc1S(=O)(=O)O)[C@@]1(C)CCC[C@@](C)(C(=O)O)[C@@H]1CC2 | 2.99% [at 42.5 µM] (inactive) | – |
| N[C@@H](C(=O)N[C@@H]1C(=O)N2C(C(=O)O)=C(Cl)CS[C@H]12)c1ccccc1 | 10.3% [at 8.39 µM] (inactive) | – |
| Cn1cc(S(C)=O)c(=O)c2ccc(F)cc21 (stereo not given) | -5.11% [at 42.5 µM] (inactive) | – |
| O=C(CCCN1CCC(O)(c2cccc(C(F)(F)F)c2)CC1)c1ccc(F)cc1 | -11.2% [at 42.5 µM] (inactive) | – |
| CCCCNC(=O)NCCCC | 3.11% (inactive) | – |
| O=C(CCCN1CCN(c2ccccn2)CC1)c1ccc(F)cc1 | -0.382% [at 42.5 µM] (inactive) | – |
| OCCOc1ccc(OCCO)cc1 | -2.85% (inactive) | – |
| CCOC(=O)Nc1ccc(NCc2ccc(F)cc2)nc1N | -1.66% [at 42.5 µM] (inactive) | – |
| CN(C)CCCNCCCN(C)C | 5.78% (inactive) | – |
| CCOC(=O)c1cccc(N)c1 | -3.22% [at 42.5 µM] (inactive) | – |
| Cc1cccc(C)c1NC(=O)C(C)N (stereo not given) | -6.01% [at 42.5 µM] (inactive) | – |
| CCCCOCCOCCOCCCC | -6.9% (inactive) | – |

| Structure (SMILES) | viability change, negative = cytotoxic | Potency |
| --- | --- | --- |
| CC/C=C\CCOC(C)=O | 4.49% (inactive) | – |
| Brc1c(NC2=NCCN2)ccc2nccnc12 | 1.4% [at 42.5 µM] (inactive) | – |
| CC(=O)OCC(=O)[C@@]1(O)CC[C@H]2[C@@H]3CCC4=CC(=O)CC[C@]4(C)[C@H]3C(=O)C[C@@]21C | 15.7% [at 42.5 µM] (inactive) | – |
| C/C=C(\C)C#N | 0.259% (inactive) | – |
| Nc1ccc(S(=O)(=O)Nc2ccnn2-c2ccccc2)cc1 | 2.18% [at 19 µM] (inactive) | – |
| NC(=O)c1ccc(N)cc1 | 13.9% (inactive) | – |
| C=CCOCC(CC)(CO)COCC=C | 7.04% (inactive) | – |
| CO[Si](CCCOCC1CO1)(OC)OC (stereo not given) | – | inactive |
| CN1CCC(=C2c3ccccc3CC(=O)c3sccc32)CC1 | 0.948% [at 42.5 µM] (inactive) | – |
| CCCN1CCCC[C@H]1C(=O)Nc1c(C)cccc1C | 3.48% [at 42.5 µM] (inactive) | – |
| CCOC(=O)c1ccc(C)cc1 | -5.94% (inactive) | – |
| CCOC(=O)CCC(C)=O | 15.1% (inactive) | – |
| Cc1[nH]c(=O)c(C#N)cc1-c1ccc2nccn2c1 | 12.5% [at 42.5 µM] (inactive) | – |
| CC(=O)c1ccccc1O | 5.48% (inactive) | – |
| NCCc1cnc[nH]1 | 16.6% [at 42.5 µM] (inactive) | – |
| CCOC(C)(C)C | -7.71% (inactive) | – |
| COC(=O)NN | 10.8% (inactive) | – |
| c1ccc([C@H]2CN3CCSC3=N2)cc1 | -0.545% [at 42.5 µM] (inactive) | – |
| COc1ccccc1OCC(O)CN1CCN(CC(=O)Nc2c(C)cccc2C)CC1 (stereo not given) | -3.54% [at 42.5 µM] (inactive) | – |
| CO/N=C(/C(=O)N[C@@H]1C(=O)N2C(C(=O)OCOC(=O)C(C)(C)C)=C(C)CS[C@H]12)c1csc(N)n1 | 2.13% [at 42.5 µM] (inactive) | – |
